Assay outcomes (PubChem BioAssay)
This excerpt belongs to a sample that is enriched for hits.
Tgondii IFNg: T. gondii growth inhibition with IFN-gamma, primary screen, cell-based. Toxoplasma gondii growth in IFN-gamma-treated host cells; active compounds read low. activity change, negative = inhibition, % (test concentration not listed). 3.8% of 69,000 active; in the data active = activity change below about -70%, passing the limit was not always enough;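 note: host cells are HeLa cells infected with Toxoplasma gondii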
Active calls of the source: *; ! = not active in a repeat.

SMILES	Tgondii IFNg
COc1cc(N2CC[C@H]3[C@@H]2CCN3C(=O)c2ccc(C)o2)ncn1	18.8
Nc1ncnc2c1c(-c1cccc(OCc3ccccc3)c1)cn2C1CC(CN2CCC2)C1 (stereo not drawn)	-85.4*
Cc1cnccc1CN(C)C(=O)c1cnc(C(C)C)[nH]c1=O	7.9
C[C@H]1CN([C@@H](C)CO)S(=O)(=O)c2ccc(Br)cc2O[C@H]1CN(C)C(=O)Nc1ccccc1F	97.4
COc1ccc(NC(=O)c2c(O)c3cccnc3[nH]c2=O)c(OC)c1	26.9
O=C(NCCN1CCCCCC1)c1nc(-c2ccc(Cl)cc2)n2c1CCCCC2	-56.1
Cc1cc(CSc2nc3ccccc3o2)c(C)cc1CSc1nc2ccccc2o1	-2.6
COCCn1c(C(=O)NCCc2cccc(F)c2)cc2c1c1ccccc1n2C	-32.3
O=C(Nc1nnc(CCc2ccccc2)s1)c1ccnc(N2CCCC2)c1	-43.7
CCCCc1oc2ccccc2c1C(=O)c1cc(I)c(OCCN(CC)CC)c(I)c1	-81.1*
FC(F)(F)c1ccc(-c2noc(/C=C/c3ccccc3)n2)cc1	81.3
COCCN1C(=O)N(Cc2ccccc2)C2(CCN(Cc3ccc(OC)c(OC)c3OC)CC2)C1=O	-31.1
CNc1cc2c(Nc3cccc(Br)c3)ncnc2cn1	-16.4
CCOCc1nnc(NC(=O)Cn2ccc3ccc(F)cc32)s1	-34.0
COc1ccc(CCc2nc(CC(=O)Nc3cc(C)ccc3C)no2)cc1	14.3
O=C(CCCN1CCN(c2ccccn2)CC1)c1ccc(F)cc1	8.6
Cc1cc(C)n2c(SCC(=O)N3CCN(C(=O)c4ccco4)CC3)nnc2n1	-8.4
CN(C)S(=O)(=O)N1C[C@@H]2CN(CC3CCCC3)CCO[C@H]2C1	-6.6
CCc1ccc(S(=O)(=O)N2CCc3nc(-c4ccc(OC)c(OC)c4)sc3C2)cc1	21.4
O=C(O)CNc1nc(C(F)(F)F)nc2ccccc12	53.7
COC(=O)[C@@H]1C[C@@H](NC(=O)c2cccc(-c3cn[nH]c3)c2)CN1C	16.1
COc1ccc(-c2nc3c(s2)CN(C(=O)Nc2cc(C)cc(C)c2)CC3)cc1	-30.9
CO[C@@H]1CN(C)C(=O)c2ccc(NC(=O)c3cccnc3)cc2OC[C@@H](C)N(CC2CCCCC2)C[C@H]1C	144.3
OC1(Cn2ccnc2)CCN(c2nccc(CCC(F)(F)F)n2)CC1	-5.2
Cc1ccc(NC(=O)CC2COc3ccccc3O2)cc1C (stereo not drawn)	5.9
SMILES	Tgondii IFNg
CCc1cnc(N2CCC3(CC2)OC(C(=O)NCC(C)C)Cn2ccnc23)nc1 (stereo not drawn)	-102.9*
COc1ccc2c(c1)C(NC(=O)CN1CCCN(C)CC1)CC(C)(C)O2 (stereo not drawn)	-1.5
COCCN1C(=O)CCc2cc(NS(=O)(=O)c3ccc(Cl)s3)ccc21	21.3
CCOC(=O)CNC(=O)N1CCC2(CC1)Nc1cc(OC)ccc1-n1cccc12	155.1
C[C@@H]1CN([C@@H](C)CO)S(=O)(=O)c2ccc(-c3ccc(F)cc3)cc2O[C@@H]1CN(C)Cc1ccccc1C(=O)O	213.8
C=C1/C(=C\C=C2\CCC[C@]3(C)[C@@H]([C@H](C)CCCC(C)C)CC[C@@H]23)C[C@@H](O)C[C@@H]1O	-63.3
COc1ccccc1CNC(=O)c1nc(-c2ccc(C)cc2)n2c1CCCCC2	-115.2*
CCCc1cc(C(=O)Nc2cnn(Cc3ccc(F)cc3)c2)n[nH]1	-90.2*
Cc1ccc(S(=O)(=O)c2cnc(N3CCC(C(N)=O)(N4CCCCC4)CC3)nc2N)cc1	25.2
CCCN1C(=O)CCc2cc(NS(=O)(=O)c3ccc(CC)cc3)ccc21	-81.6*
O=C(NCc1ccc(N2CCCC2=O)cc1)c1cccc(Cl)c1	-3.0
O=C1C(Cl)=C(NCCN2CCOCC2)C(=O)c2ncccc21	-80.3*
Cc1cccc(Nc2nc(-c3nnc(-c4ccccc4)o3)nc3ccccc23)c1	0.2
COc1cc(OC)cc(C(=O)N2CCC3(CC2)NC(=O)c2cc(C)ccc2N3C)c1	62.1
COc1ccccc1-c1nc(CN(C)S(=O)(=O)c2ccc(C)cc2)c(C)o1	124.1
CCc1cnc(N2CCC3C2CCC(=O)N3c2cccnc2)nc1 (stereo not drawn)	-39.8
COc1ccccc1CN1CCC(O)(c2cccc(C(F)(F)F)c2)CC1	-17.3
c1coc(CN2CCC3(CC2)COC(COCc2ccncc2)C3)c1 (stereo not drawn)	-5.7
O=C(O)[C@H]1C[C@@H](C(=O)NC2CC2)CN(C(=O)Cc2ccccc2F)C1	9.4
CC(C)CN(Cc1ccsc1)C(=O)c1cccnc1N1CCOCC1	-11.9
O=C1OC(CN2CCOCC2)CN1/N=C/c1ccc([N+](=O)[O-])o1 (stereo not drawn)	-11.5
CC(C)C(=O)N1CC2CCC(C1)C2C(=O)NCCc1cccs1 (stereo not drawn)	316.2
Cc1onc(-c2c(F)cccc2Cl)c1C(=O)ON=C1C2CC3CC(C2)CC1C3	-85.5*
Cc1cccc(-c2nnc(-c3nc(NC(C)c4ccccc4)c4ccccc4n3)o2)c1 (stereo not drawn)	-93.8*
Cc1ccc(NC(=O)C(=O)NCCc2csc(-c3cccc(F)c3)n2)cc1	53.4
SMILES	Tgondii IFNg
Cc1cc(N2CCCN(Cc3ccc4cccc(O)c4n3)CC2)ccn1	-8.5
CC(C)c1ccc(S(=O)(=O)N2CCc3nc(-c4ccccc4)sc3C2)cc1	-98.1*
COc1ccc(-c2c(C)nn3c(C4CCN(Cc5ccccc5)C4)ccnc23)cc1OC (stereo not drawn)	-10.5
O=C(Nc1ccc(-c2nc(-c3ccccc3)co2)cc1)c1ccc(Br)o1	47.0
Cn1cc(N2CC3(CCN(S(C)(=O)=O)C3)CC2=O)cn1 (stereo not drawn)	12.5
COc1ccc(CN2C[C@@H]3CCN(C(=O)c4ccn[nH]4)CC[C@H]3S2(=O)=O)cc1	-1.8
Fc1cnc(N2CCc3onc(COc4cccnc4)c3C2)nc1	6.9
COc1ccc2c(c1)NC1(CCN(C(=O)Nc3ccc(Br)c(C)c3)CC1)c1cccn1-2	66.4
COC(=O)c1csc2c(C(F)(F)F)cc(N3CCN(C(=O)c4ccco4)CC3)nc12	-44.4
Cc1cc(C)cc(NC(=O)C(=O)NCCc2csc(-c3cccc(F)c3)n2)c1	-92.2*
C[C@H](CO)N1C[C@H](C)[C@H](CN(C)Cc2cccc(C(F)(F)F)c2)OCc2cnnn2CCCC1=O	179.4
Cc1cnn(Cc2ccc(Cl)cc2)c1NC(=O)c1ccnn1C(F)F	-46.5
Cc1nc(C)c(C(=O)N2CCC(C(NC(=O)C(C)(C)C)c3nccs3)CC2)o1 (stereo not drawn)	28.1
Nc1ccccc1OCC1CCCCO1 (stereo not drawn)	-38.5
CCC(C(=O)N1CCN(c2ncccn2)CC1)n1c2ccccc2c2cnn(C)c(=O)c21 (stereo not drawn)	-86.0*
CCC(C)NC(=O)c1nc(-c2ccc(C)cc2)n2c1CCCCC2 (stereo not drawn)	-92.1*
Cc1nccn1-c1ccc(CNC(=O)c2c(O)cccc2O)cc1	-4.2
C[C@@H]1CN([C@H](C)CO)C(=O)CCCn2nncc2CO[C@@H]1CN(C)Cc1cccc2c1OCCCO2	-57.9
COc1cccc(NC(=O)CC2NCCNC2=O)c1 (stereo not drawn)	46.2
C[C@H](CO)N1C[C@H](C)[C@H](CN(C)C(=O)c2ccccc2)Oc2cc(-c3cccc(C#N)c3)ccc2S1(=O)=O	-69.5
O=c1c(-c2cc(O)c(O)c(O)c2)coc2cc(O)c(O)c(O)c12	19.3
COc1ccc(OC)c(NC(=O)N2CCc3nc(-c4ccccc4)sc3C2)c1	12.7
CN(C)Cc1nn(C)c2c1CN(S(=O)(=O)c1ccc(F)cc1)C2	-8.4
O=C(NCC(c1cccnc1)c1c[nH]c2ccccc12)Nc1ccc(Br)cc1F (stereo not drawn)	-116.2*
CCCCCOC(=O)Nc1nc(=O)n([C@@H]2O[C@H](C)[C@@H](O)[C@H]2O)cc1F	-53.3
COc1cc(NC(C)CCCN)c2ncccc2c1 (stereo not drawn)	28.3
Cc1nc2ccccn2c1CC(=O)N1CCCC(c2ccc(Cc3cccc(F)c3)cn2)C1 (stereo not drawn)	-15.2
